Screening results (PubChem BioAssay)
Shown is part of a subset that was picked to be rich in hits.
Methyltransferases: Primary Screen for Target Class Profiling of Small Molecule Inhibitors of Methyltransferases; purified enzyme, MTase-Glo SAH luminescence; active compounds read low; calls only at 40 µM; actives 3.9% (n = 25,000); AID 1745853, 2022; call rule not given here
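Each enzyme was assayed with SAM and its substrate. SAH formation detected by MTase-Glo luminescence; single-point 40 uM screen[…].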
Calls only; n = inactive; + = active, no number.

SMILES | Methyltransferases
Cc1ccc(Cn2c(=O)c3ccccc3n3c(CCC(=O)NCCCN4CCOCC4)nnc23)cc1 | n
O=C(Nc1ccccc1)c1cc2n(n1)CCN(C(=O)COc1ccccc1)C2 | n
Cc1cc2c(cc3n2CC(C)(C(=O)NC2CCCCCC2)N(C2CCCc4ccccc42)C3=O)o1 (configuration not stated) | n
CCOc1ccc(CNC(=O)c2cc3n(n2)CC(C)(C(=O)NCCC(C)C)N(C)C3=O)cc1OC (configuration not stated) | n
COc1ccccc1CNC(=O)C1(C)Cn2nc(-c3ccccc3)cc2C(=O)N1c1ccccc1F (configuration not stated) | n
Cc1ccc(Cn2c(=O)c3ccc(C(=O)NCC(C)C)cc3n3c(=O)n(C)nc23)cc1 | n
COc1ncccc1-c1cc2c(nc1OC)nc(CCc1ccccc1)n2C | n
CC1(C(=O)NC2CCCCC2)Cn2c(ccc2-c2ccco2)C(=O)N1CCc1ccccc1Cl (configuration not stated) | n
COc1ccc(OC)c2c1cc1n2CC(C)(C(=O)NC2CCCCC2)N(Cc2ccccc2)C1=O (configuration not stated) | n
Cc1c(OCC(F)(F)F)ccnc1CS(=O)c1nc2ccccc2[nH]1 (configuration not stated) | +
CCCC1c2cccn2CCN1C(=O)Nc1cc(C)ccc1OC (configuration not stated) | n
C=C1C(=O)O[C@@H]2CC(C)=C([C@@H](C)CCCO)[C@@H](OC(=O)C(C)C)[C@H]12 | +
O=C(O)c1cccc(CN2C(=O)/C(=C(\c3ccccc3)c3ccc(Cl)cc3)c3ccccc32)c1 | +
CCC(C)NC(=O)c1ccc2c(=O)n(CC(C)C)c3nnc(SCC(N)=O)n3c2c1 (configuration not stated) | n
CCn1c(=O)n(CC)c2cc(S(=O)(=O)Nc3cccc(OC)c3)ccc21 | n
Cc1ccc(CCNC(=O)CCCc2nnc3n4nc(-c5ccccc5)nc4c4ccccc4n23)cc1 | n
CCCN1C(=O)c2cc3sc(CC)cc3n2CC1(C)C(=O)NC1CCCCC1 (configuration not stated) | n
O=C(c1cc(F)ccc1F)N1CCCCC1c1nc(-c2cnccn2)n[nH]1 (configuration not stated) | n
O=C(NC1CCCC1)c1ccc2c(c1)n(Cc1cccc(F)c1)c(=O)c1ccnn12 | n
Cn1c(=O)c2ccc(C(=O)NC3CCCC3)cc2n2c(SCC(=O)c3ccc(F)cc3)nnc12 | n
CC(C)CCNC(=O)C1(C)Cn2c(cc3ccccc32)C(=O)N1Cc1ccc2c(c1)OCO2 (configuration not stated) | n
CCC(C)NC(=O)c1ccc2c(=O)n(C)c3nnc(SCc4ccc(F)cc4)n3c2c1 (configuration not stated) | n
CCCn1c(=O)c2ccc(C(=O)NC3CCCCC3)cc2n2c(=O)n(Cc3ccccc3Cl)nc12 | n
CCOC(=O)c1oc2cc3sc(N4CCCCC4)nc3cc2c1C | n
CCCn1c(=O)c2ccc(C(=O)NC(C)C)cc2n2c(=O)n(Cc3c(F)cccc3Cl)nc12 | n
SMILES | Methyltransferases
c1ccc(CN2CCn3c4c(c5cc(C6CCCCC6)ccc53)CCCC42)cc1 (configuration not stated) | n
CSc1ccc(CCN2C(=O)c3ccc(-c4ccco4)n3CC2(C)C(=O)NC2CCCCC2)cc1 (configuration not stated) | n
COc1ccccc1CNC(=O)C1(C)Cn2nc(-c3ccccc3)cc2C(=O)N1c1ccc(C)c(C)c1 (configuration not stated) | n
COc1ccc(C(=O)N[C@@H]2CN(C(=O)Nc3cccc(C(F)(F)F)c3)CCC[C@H]2O)cc1 | n
CC(C)CCN1C(=O)c2cc3ccccc3n2CC1(C)C(=O)NCc1ccccc1 (configuration not stated) | n
C=CCn1c(=O)c2ccc(C(=O)NCC(C)C)cc2n2c(=O)n(CC(=O)N(C)c3ccccc3)nc12 | n
CC1(C(=O)NC2CCCCCC2)Cn2c(cc3sccc32)C(=O)N1Cc1ccccc1Cl (configuration not stated) | n
CC(C)OCCCNC(=O)C1(C)Cn2c(cc3ccccc32)C(=O)N1Cc1ccccc1Cl (configuration not stated) | n
Nc1ccc(-c2cnc(N)c(-c3ccc(Cl)cc3)c2)cn1 | +
COc1ccc(C2CC(=O)c3cc(-c4nc(-c5cccc([N+](=O)[O-])c5)cs4)c(=O)n(-c4ccccc4N)c3C2)cc1 (configuration not stated) | +
CC(C)(C)CC(C)(C)c1ccc(OCCOCC[N+](C)(C)Cc2ccccc2)cc1 | +
COc1ccc(Nc2nc3c(S(=O)(=O)c4ccc(F)cc4)nnn3c3ccccc23)c(OC)c1 | n
CCc1cccc(N2C(=O)c3c(C(=O)OC)ncn3CC2(C)C(=O)NC2CCCC2)c1 (configuration not stated) | n
CC(C)(O)c1ccc2c(c1)ncn2-c1cccc(-c2ccccc2C#N)c1 | +
C[C@H](Oc1ccc(S(C)(=O)=O)cc1C(=O)N1CCN(c2ncc(C(F)(F)F)cc2F)CC1)C(F)(F)F | n
C=Cc1ccc(Cn2nc3n(CCC(C)C)c(=O)c4ccc(C(=O)NC(C)CC)cc4n3c2=O)cc1 (configuration not stated) | n
C/C=C(\C)C(=O)OCC1OC(OCC2OC(OC3(CO)OC(CO)C(O)C3O)C(O)C(O)C2O)C(O)C(O)C1O (configuration not stated) | n
Cc1ccc(NC(=O)N2CCN(c3nc(N)nc4sc(-c5cccnc5)nc34)CC2)cc1 | n
Cc1[nH]c(/C=C2\C(=O)Nc3ccc(S(=O)(=O)N(C)c4cccc(Cl)c4)cc32)c(C)c1C(=O)N1CCN(C)CC1 | +
CCCn1c(=O)c2ccc(C(=O)NC(C)C)cc2n2c(SCC(=O)Nc3ccc(C)c(C)c3)nnc12 | n
C/C=C1\[C@H](O[C@@H]2O[C@H](CO)[C@@H](O)[C@H](O)[C@H]2O)OC=C(C(=O)OC)[C@H]1CC(=O)O | n
CC(=O)Nc1c2n(c3ccccc13)CC(C)(C(=O)NC1CCCC1)N(Cc1ccccc1C)C2=O (configuration not stated) | n
O=S(=O)(c1cccc(-c2nc(-c3ccccc3)no2)c1)N1CCCc2ccccc21 | n
Cc1cc(N)c2ccccc2[n+]1CCCCCCCCCC[n+]1c(C)cc(N)c2ccccc21 | +
CC(C)CCN1C(=O)c2cc3occc3n2CC1(C)C(=O)NC1CCCC(C)C1C (configuration not stated) | n
SMILES | Methyltransferases
NCC(O)(CS(=O)(=O)O)c1ccc(Cl)cc1 (configuration not stated) | n
CN(C)CCCc1cc(C(=O)Nc2ccc(-c3ccncc3)cc2)ccc1O | +
C[C@@H]1O[C@@H](O[C@H]2[C@H](O)[C@@H](O)[C@H](OC[C@H]3O[C@@H](OC(=O)[C@]45CCC(C)(C)C[C@H]4C4=CCC6[C@@]7(C)C[C@H](O)[C@H](O[C@@H]8O[C@H](CO)[C@@H](O)[C@H](O)[C@H]8O)[C@@](C)(C(=O)O)C7CC[C@@]6(C)[C@]4(C)CC5)[C@H](O[C@@H]4O[C@H](CO)[C@@H](O)[C@H](O)[C@H]4O)[C@@H](O)[C@@H]3O)O[C@@H]2CO)[C@H](O)[C@H](O)[C@H]1O (some centres not stated) | n
CCCSCCCN1C(=O)c2cc3occc3n2CC1(C)C(=O)NC1CCCCCCC1 (configuration not stated) | n
C/C=C(\C)C(=O)O[C@H]1[C@@H](O[C@]2(COC(=O)CC(C)C)O[C@H](COC(=O)C(C)C)[C@@H](OC(C)=O)[C@@H]2O)O[C@H](COC(C)=O)[C@@H](O)[C@@H]1O | +
Cc1ccc(N2C(=O)c3cc4sccc4n3CC2(C)C(=O)NC2CCCC(C)C2C)c(C)c1 (configuration not stated) | n
CC(C)Cn1c(=O)c2ccc(Cl)cc2n2c(SCC(=O)NC3CCCCC3)nnc12 | n
C=C[C@H]1[C@H](O[C@@H]2O[C@H](CO)[C@@H](O)[C@H](O)[C@H]2O)OC=C(C(=O)OC)[C@H]1C/C=C(/C=O)[C@@H]1C(C(=O)OC)=CO[C@@H](O[C@@H]2O[C@H](CO)[C@@H](O)[C@H](O)[C@H]2O)[C@@H]1C=C | +
